PubChem BioAssay
The source made the active and inactive calls.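 The calls were made as follows, unless noted: active = z-score of at least 1.8 in each of two replicates, scored against plate mean and spread of sample wells; inactive = the rest.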

How the values were obtained:
[1] = MELAS cybrid and Rieske KO viability enhancers – cell-based, MELAS cybrids, Rieske KO mouse fibroblasts, CellTiter-Glo, primary screen (AID 1508586;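 active = mean z-score across replicates of 1.96 or higher in either the MELAS or the Rieske mutant cell line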;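 also: test concentration not given here; z relative to plate mean and SD of compound and empty wells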); conditions: low glucose
[2] = galactose survival enhancers in mitochondrial complex I cybrids – cell-based, galactose medium, ATP luminescence, primary screen (AID 1645843); conditions: complex I mutant cybrid cells, 72 h, stronger effect = higher value;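 also: positive z means more ATP and so rescue of galactose-driven cybrid death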
[3] = MELAS cybrid survival, CellTiter-Glo 48 h, stronger effect = higher value
[4] = Rieske KO mouse fibroblast survival, CellTiter-Glo 72 h

SMILES | z-score [1, 3] | z-score [1, 4] | z-score [2]
CN1C(=O)N(CCCc2ccncc2)C(=O)C12CCN(C1CCSCC1)CC2 | -0.208 (inactive) | -0.033 | 1.08 (inactive)
C[C@H](O)[C@H]1NC(=O)[C@@H]2C[C@H](NC(=O)Nc3cccc(F)c3)CN2C1=O | 0.0941 (inactive) | 0.103 | -0.26 (inactive)
CCN1C(=O)N(Cc2cccc(OC)c2)C(=O)C12CCN(CC1CC=CCC1)CC2 (stereo not given) | -0.681 (inactive) | -0.854 | -0.435 (inactive)
Cn1c2c(cc(Cc3ccccc3F)c1=O)CN(C(=O)c1ccc(C#CC(C)(C)O)o1)CC2 | -0.447 (inactive) | 0.668 | -0.48 (inactive)
COc1ccccc1C(=O)N1CCN2C(=O)[C@@H]3CSCN3C(=O)[C@H]2C1 | -0.216 (inactive) | 0.475 | -0.395 (inactive)
